Assay outcomes as filed in PubChem BioAssay.
A350 fluor: A350 region autofluorescence; hit rate 11% among 59,000; Compound autofluorescence, 340/450 nm, Alexa 350 dye-equivalents; stronger effect = higher value; max dye-equivalent concentration, M; in the data active means max dye-equivalent concentration above about 10 nM; inconclusive means mostly about 1.1 nM to 9.6 nM
4MU fluor: compound fluoresces in the 4-MU spectral region. max dye-equivalent concentration, M. compound autofluorescence, 340/450 nm, 4-MU equivalents; stronger effect = higher value. hit rate 11% among 59,000; in the data active means max dye-equivalent concentration above about 10 nM; inconclusive means mostly about 1.1 nM to 9.6 nM
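Compounds in 100 mM Tris, pH 8.0, incubated 15 min at room temperature, then fluorescence read at 340 nm excitation/450 nm emission. Signal converted to 4-MU dye-equivalent concentration using an on-plate six-point 4-MU standard curve.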
CRE-bla Fsk: alters forskolin-stimulated CRE reporter signaling in CHO cells; hit rate 2.5% among 71,000; Potency, µM (highest dose often 38.2 µM), without a hit: at the top dose activity change, negative = inhibition, hits mostly activators; CHO CRE-bla reporter (cAMP response element driving beta-lactamase), forskolin EC10, beta-lactamase ratio; active means well fitted activation curve with a large enough effect in the signal ratio, with a control signal flat, not every such curve was filed as active; inconclusive means small, poorly fitted or top-dose-only effect, or effect the other way, or a change in a side signal; the % refers to the signal ratio; further: potency means the concentration at half of the fitted maximal effect; % of control where 0% means no effect
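Using CellSensor CRE-bla CHO cells in Opti-MEM with 0.5% dialyzed FBS, compounds were titrated with EC10 NKH 477 for 3 h at 37 °C. CCF4 ratio (460/530 nm) gave %Activity; AC50 derived.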
HADH2 inhib: HADH2 (human) dehydrogenase inhibition; recombinant HADH2, NADH fluorescence, beta-hydroxybutyryl-CoA; hit rate 3.4% among 73,000; Potency, µM (titrated, usually from 57.1 µM), for the others: at the top dose activity change, negative = inhibition, most hits filed as inhibitors; Q99714; further: potency means the concentration at half of the fitted maximal effect; on the % scale 0 is the no-effect control and ±100 the full control effect; nearly all actives have a fitted effect of over 60% in size
Target sequence (Q99714 whole entry, looked up, one chain of several): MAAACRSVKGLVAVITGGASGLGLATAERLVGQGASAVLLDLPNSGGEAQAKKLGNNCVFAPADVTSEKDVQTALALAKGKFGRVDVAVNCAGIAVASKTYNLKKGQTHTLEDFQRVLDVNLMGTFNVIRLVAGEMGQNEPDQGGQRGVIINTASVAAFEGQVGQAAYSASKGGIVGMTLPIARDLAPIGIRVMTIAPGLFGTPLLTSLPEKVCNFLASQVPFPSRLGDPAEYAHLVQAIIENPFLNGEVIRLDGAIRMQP
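Activity measured as NADH fluorescence gain (360/450 nm), taken as the change between first and last reads of a 4-min kinetic run. Conditions: pH 9.0 Tris buffer, 20 nM E. coli-expressed His-tagged enzyme, 1 mM NAD+, 90 uM beta-hydroxybutyryl-CoA; 15-min compound preincubation.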
HSD17B inh: blocks hydroxysteroid 17-beta dehydrogenase activity; Q99714; recombinant HSD17B10, NADH fluorescence kinetic; Potency, µM (titrated, usually from 57.1 µM), for inactives: at the top dose activity change, negative = inhibition, hits mostly inhibitors; hit rate 7.6% among 75,000; AID 893;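 further: the protocol describes HADH2 (HSD17B10) and not the HSD17B4 of the title; potency means the concentration at half of the fitted maximal effect; on the % scale 0 is the no-effect control and ±100 the full control effect; nearly all actives have a fitted effect of over 70% in size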
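Enzyme plus compound, 15 min room temperature; substrate mix added (NAD+ 1 mM, beta-hydroxybutyryl-CoA 90 uM final); plates read kinetically for NADH fluorescence. HADH2 was His-tagged, E. coli-derived, 20 nM.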
AID923: qHTS Assay for Allosteric/Competitive Inhibitors of Caspase-1: Spectroscopic Profiling in AFC Spectral Region; Potency, µM (series often up to 57.5 µM), for the others: top-dose fluorescence increase, hits mostly activators; compound fluorescence, AFC spectral region (405/520 nm); hit rate 1.1% among 75,000; further: potency means the concentration at half of the fitted maximal effect; 0% is about no effect
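Titrations up to 57 uM read every 20 sec for 3 min (405/520 nm) with 50 nM caspase 1 and 5 uM Ac-WEHD-AFC, pH 7.5 HEPES buffer. Fluorescence-vs-time intercept gave baseline, scaled against on-plate AFC standard.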
Starred values were filed as active, the others as inactive; [ ] = another dose, or the depositor's remark. In the library only some 14% were active in any assay of this set; here they are far more common. Unless noted, the call rests on the fitted dose curve; in most records, active means well fitted curve in the direction sought with a large enough effect; inconclusive means small, poorly fitted or top-dose-only effect, or another doubt; inactive means no such curve, though single readings can be large; an effect the other way counts as inactive or inconclusive.

Screening CCN(CCCNC(=O)CN(C)S(=O)(=O)c1ccc2c(c1)CCC(=O)N2)c1cccc(C)c1 returned A350 fluor inactive, 4MU fluor inactive, CRE-bla Fsk -7.9%, HADH2 inhib 8.3%, HSD17B inh 15.8% and AID923 -1.1%.
N#CCCCCN1c2cccc3cccc(c23)S1(=O)=O was read as A350 fluor 1.9e-07M*, 4MU fluor 1.26e-07M*, CRE-bla Fsk -0.6%, HADH2 inhib -20.8%, HSD17B inh inconclusive and AID923 3.0%.
For Cc1cccc(C)c1NC(=O)CSc1nnc(Cn2nnc(-c3ccccc3)n2)n1-c1ccccc1 the results were A350 fluor inactive, 4MU fluor inactive, CRE-bla Fsk 2.3%, HADH2 inhib -8.9%, HSD17B inh -7.5% and AID923 1.5%.
`CCOC(=O)C1=C(C)NC(C)=C(C(=O)OCC)C1C(=O)OCC(=O)N1CCCCC1CC` (stereo not drawn) gave A350 fluor 1.34e-07M*, 4MU fluor 1.07e-07M*, CRE-bla Fsk 3.3%, HADH2 inhib -5.0%, HSD17B inh -15.4% and AID923 3.2%.
COc1ccc2[nH]c3c(=O)n(CCCCC(=O)NCCN4CCCC4)c(=S)[nH]c3c2c1 was read as A350 fluor 1.72e-08M*, 4MU fluor 1.61e-08M*, CRE-bla Fsk -0.2%, HADH2 inhib -27.9%, HSD17B inh 25.1µM* and AID923 -2.8%.
COC(=O)CN(c1ccccn1)S(=O)(=O)c1ccccc1 was read as A350 fluor inactive, 4MU fluor inactive, CRE-bla Fsk -1.8%, HADH2 inhib inconclusive, HSD17B inh 25.1µM* and AID923 -0.3%.
For Cc1nc(-c2ccccc2)cc(N2CCCC2)n1 the results were CRE-bla Fsk inconclusive, HADH2 inhib 3.2%[11.4 µM], HSD17B inh -9.8% and AID923 0.1%.
Screening CCN1CCCC1CN(Cc1cc2cc(C)ccc2[nH]c1=O)C(=O)Nc1ccccc1OC (stereo not drawn) returned A350 fluor inactive, 4MU fluor inactive, CRE-bla Fsk -0.6%, HADH2 inhib 3.2%, HSD17B inh -2.2% and AID923 0.4%.
For FC(F)(F)C12CC(c3ccccc3)=NCCN1CCN2 (stereo not drawn) the results were A350 fluor 1.12e-07M*, 4MU fluor 9.13e-08M*, CRE-bla Fsk -3.6%, HADH2 inhib 7.7%, HSD17B inh -23.5% and AID923 5.2%.
CCSCc1nnc(SCC(=O)c2ccc(OC)cc2)n1C was read as A350 fluor inactive, 4MU fluor inactive, CRE-bla Fsk -7.4%, HADH2 inhib -22.7%, HSD17B inh 4.9% and AID923 -0.1%.
For O=C(O)C=Cc1ccc(Cn2ccnc2)cc1 the results were CRE-bla Fsk -0.4%, HADH2 inhib -3.1%, HSD17B inh 2.3% and AID923 -0.7%.
`CCn1c(SCC(=O)Nc2cc(NC(C)=O)ccc2OC)nnc1-c1cccnc1` gave A350 fluor 1.02e-08M*, 4MU fluor inconclusive, CRE-bla Fsk 14.1%, HADH2 inhib 5.5%, HSD17B inh -0.5% and AID923 0.5%.
Screening CCOc1ccc(OCC)c(NC(=O)CSc2nc3c(c(=O)n(C)c(=O)n3C)n2CC)c1 returned A350 fluor inactive, 4MU fluor inactive, CRE-bla Fsk 2µM*, HADH2 inhib 6.4%, HSD17B inh 8.0% and AID923 -2.8%.
COc1ccc(-c2nc(NC(=O)CSc3nnc(C)s3)ns2)cc1 was read as A350 fluor inconclusive, 4MU fluor inconclusive, CRE-bla Fsk inconclusive, HADH2 inhib 39.8µM*, HSD17B inh 25.1µM* and AID923 2.8%.
Screening CCN(CC)c1ccc(C(=O)OCC(=O)N2CCN(c3ccccc3)CC2)cc1 returned A350 fluor inactive, 4MU fluor inactive, CRE-bla Fsk -7.3%, HADH2 inhib 43.8%, HSD17B inh 2.2% and AID923 -1.0%.
C=CCOC(=O)C1=C(C)Nc2nc3ccccc3n2C1c1ccncc1 (stereo not drawn) was read as A350 fluor 1.42e-08M*, 4MU fluor 1.5e-08M*, CRE-bla Fsk inconclusive, HADH2 inhib -154.2%, HSD17B inh 31.6µM* and AID923 5.9%.
